Assay results from PubChem BioAssay AID720513 (Broad Institute, 2013).
In all, about 2,100 compounds went through this assay and about 480 (23%) were called active. Roughly 5% stayed inconclusive and do not appear here.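 How the source made its calls: active means fitted curve reaches 40% activation at or below the top valid concentration, in every replicate test; inconclusive means replicate tests disagree on the call; inactive means the rest, including activity in the opposite direction.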 Not all results are given here. Potency and affinity values are given separately.

Assay: PGC1a acetylation increase, cellular AlphaLISA – cell-based, cherry-picked samples, set 6, dose response (AID 720513);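 further: cells made to overexpress flag tagged PGC1a plus GCN5 acetyltransferase by viral infection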
Details: U2OS PGC1a acetylation AlphaLISA, overnight, 0 = neutral, -100 = inhibitor control; series mostly up to 19.5 µM; activation (acetylation increase): at the top concentration

Activation (acetylation increase), inactive:
CCC(=O)N[C@H]1CC[C@H](CC(=O)OC)O[C@H]1CO -20.6%
CCCc1ccc(C(O)c2ncc(-c3cccc(F)c3)[nH]2)cc1 (stereo not given) 9.11%
COc1ccc(S(=O)(=O)Nc2ccc3c(c2)C(=O)N([C@H](C)CO)C[C@@H](C)[C@H](CN(C)C(=O)Nc2ccc(C(F)(F)F)cc2)OCCCC[C@@H](C)O3)cc1 -7%
O=C(OCc1nnc(-c2ccccc2)o1)C1=COCCO1 5.96%
C=CCn1c(SCc2c(C)noc2C)nc2ccccc2c1=O -6.19%
C[C@@H]1CN([C@@H](C)CO)S(=O)(=O)c2ccc(-c3ccccc3)cc2O[C@@H]1CN(C)C(=O)c1ccccc1F -30%
CCn1c(C(C)NC(=O)c2ccccc2C)n[nH]c1=S (stereo not given) 26%
COc1ccc(C#Cc2ccc([C@H]3[C@@H](CO)N4CCCCN(C(=O)Nc5ccccc5)C[C@H]34)cc2)cc1 -91% [at 21 µM]
O=C(Cn1ncc(Cl)c(Cl)c1=O)NC(=O)NC1CCCCC1 -38.6%
CO[C@@H]1CN(C)C(=O)c2cc(NC(C)=O)ccc2OC[C@H](C)N(Cc2cc(F)ccc2F)C[C@H]1C 9.55%
N#C/C(=C/c1ccc(OCc2ccc(C(=O)O)cc2)c(Br)c1)c1cccc(F)c1 24.4%
C[C@H]1CN([C@@H](C)CO)S(=O)(=O)c2ccc(Br)cc2O[C@@H]1CN(C)S(=O)(=O)c1ccccc1F 35.6%
CCN(C[C@@H]1N[C@@H](CO)[C@H]1c1ccc(-c2ccc(F)cc2)cc1)C(=O)CN(C)C -2.97% [at 21 µM]
COc1ccccc1C#Cc1ccc([C@H]2[C@H](C#N)N(C(=O)C3CCCC3)[C@H]2CO)cc1 -92%
O=S(=O)(c1ccc(Cl)cc1)c1snnc1-c1ccccc1 -91.3%
Clc1ccc(-c2csc(N3CCSCC3)n2)cc1 28.4%
C[C@@H]1CN([C@@H](C)CO)C(=O)CCCn2cc(nn2)CO[C@H]1CN(C)S(=O)(=O)c1ccccc1 -19%
CCCn1c(-c2ccccc2)cc(SC)c(C#N)c1=O -11.4%
COc1c(O)cc(O)c2c(=O)cc(-c3ccccc3)oc12 -3.89%
C=CCn1c(C)nnc1SCC(=O)NC1CC1 -11.2%
CC(C)c1ccc(NC(=O)CCNS(=O)(=O)c2cccc3nonc23)cc1 25.9%
Cc1cc(C)nc(SCC(=O)OCN2C(=O)c3ccccc3C2=O)n1 -12.4%
COc1ccccc1NS(=O)(=O)c1cccc(NC(=O)C2CC(=O)N(Cc3ccccc3)C2)c1 (stereo not given) -13.3%
CCN(c1ccccc1)S(=O)(=O)c1ccc(OC)c(NC(=O)Cc2ccc(F)cc2)c1 23.9%
CCc1ccc(Nc2nnc(SCC(=O)Nc3ccc(C(=O)O)cc3)s2)cc1 7.61%
CCOc1ccccc1C(=O)NCCCCCC(=O)O -10.7%
COCCNC(=O)CN1CCC(NC(=O)C(C)(C)C)CC1 -10.4%
O=C(c1cc2ccccc2o1)N1CC=C(c2ccccc2)CC1 11.8%
CC1=Nc2ccccc2N=C(NC(=O)CN2CCN(c3ccccc3)CC2)C1c1ccccc1 (stereo not given) 15.8%
COc1cc(C2C(C#N)=C(N)Oc3c2oc(CO)cc3=O)cc(OC)c1OC (stereo not given) 14.7%
CC(C)N1CCc2c(sc(NC(=O)C3CCCCC3)c2C(N)=O)C1 -11.6%
COC(=O)[C@@]1(Cc2ccccc2CN=[N+]=[N-])N=C(c2ccc(OCCCO)cc2)O[C@H]1c1ccccc1 -52.1%
Cc1ccccc1-n1nnnc1Sc1nnnn1-c1ccccc1 -122%
Cc1ccccc1Cn1nc(C)c(NC(=O)c2cc(-c3cccs3)on2)c1C -5.04%
NC(=O)COC(=O)/C=C/c1ccc2ccccc2n1 21.1%
COc1ccc(S(=O)(=O)N2c3ccc(F)cc3CCC2C)cc1 (stereo not given) 32.1%
CCOc1ccc(N2C(=O)Cc3ccccc3C2=O)cc1 -25.8%
O=C(CCc1nc2ccccc2c(=O)[nH]1)OCC(=O)N1CCc2ccccc21 1.36%
CCc1ccc(N2CC(O)=C(c3nc4ccccc4c(=O)[nH]3)C2=N)cc1 24.7%
CO[C@H]1CN(C)C(=O)c2ccc(NC(=O)c3ccno3)cc2OC[C@H](C)NC[C@H]1C 26.5%
Cc1cccc(C)c1NC(=O)CN(C)C(=O)c1cc(S(=O)(=O)N(C)C)ccc1N1CCCC1 8.66%
COc1ccccc1C(=O)Nc1ccc2c(c1)nc(CCNC(=O)c1ccco1)n2C 20.5%
Cc1ccc2nsnc2c1S(=O)(=O)N(Cc1ccco1)Cc1cc2cccc(C)c2[nH]c1=O 0.899%
CN(Cc1ccccc1)S(=O)(=O)c1ccc(S(=O)(=O)N(Cc2ccc(F)cc2)C2CCCC2)cc1 4.54%
COc1ccc(-c2csc(N(CCCN(C)C)C(=O)c3ccc(Br)cc3)n2)cc1 34.3%
COc1ccc(-c2csc(N(CCCN(C)C)C(=O)c3cccs3)n2)cc1 15.2%
CO[C@H]1CN(C)C(=O)c2cc(NC(C)=O)ccc2OC[C@@H](C)N(CC2CCCCC2)C[C@@H]1C 20.4%
CC(c1n[nH]c(=S)n1Cc1ccccc1)N(C)C (stereo not given) 7.93%
O=S(=O)(c1ccc2[nH]ccc2c1)N1CCCCCC1 -0.576% [at 5 µM]
CCCCSCCCNC(=O)c1cn(C)c2ccc(S(=O)(=O)N3CCCC3)cc2c1=O 34% [at 10 µM]
CCNc1nc(Oc2ccc(C#N)cc2)cc(C(F)(F)F)n1 9.53%
COc1ccccc1C(=O)Oc1cc(N)n(S(=O)(=O)c2ccc(C)cc2)n1 14.8%
CCOC(=O)C1=C(C)N=C2SC(C(=O)OC)=CC(=O)N2C1c1cccc(OC)c1 (stereo not given) 15.5%
Cn1c(Cl)cnc1C1CC(=O)c2cc(Cl)ccc2O1 (stereo not given) -60.7%
Cc1noc(C)c1NC(=O)N(C)C[C@@H]1Oc2c(NS(=O)(=O)c3cn(C)cn3)cccc2C(=O)N([C@@H](C)CO)C[C@@H]1C -16.3%
CO[C@@H]1CN(C)C(=O)c2cc(NS(=O)(=O)c3ccc(Cl)cc3)ccc2OC[C@H](C)N(C)C[C@H]1C 24.4%
CC(C)C#Cc1ccc2c(c1)O[C@@H](CN(C)C(=O)C1CC1)[C@@H](C)CN([C@@H](C)CO)S2(=O)=O 6.72%
Cc1cccc(C)c1NC(=O)C(NC(=O)c1ccccn1)c1ccc([N+](=O)[O-])cc1 (stereo not given) 27.5%
CCCCCC(=O)N1C[C@H](n2cc(-c3ccc(F)cc3)nn2)[C@@H](O)C[C@@H]1c1ccc(C)cc1 28.2%
CCOC(=O)CC1C(=O)NCCN1S(=O)(=O)c1ccc(C)cc1 (stereo not given) 3.45%
CCOC(=O)C1=C(CS(=O)(=O)c2ccccc2)NC(=O)NC1c1ccc(O)c(OC)c1 (stereo not given) -9.06%
OC[C@@H]1[C@H](c2ccc(C#CC3CCCC3)cc2)[C@H]2CN(CCC(F)(F)F)CCCCN12 -98.6%
CO[C@H]1CN(C)C(=O)c2cc(NC(=O)NC(C)C)ccc2OC[C@H](C)N(Cc2ccc(-c3ccccn3)cc2)C[C@@H]1C -41%
CCCS(=O)(=O)N1CCCC(C(=O)NCCCOC(C)C)C1 (stereo not given) 7.83%
Cc1nnc(NC(=O)CSc2ncc(-c3ccccc3)[nH]2)s1 -29.7%
Cc1ccc(-c2nc(NC(=O)c3nn(C)cc3[N+](=O)[O-])sc2C)cc1 -105%
CO[C@H]1CN(C)C(=O)c2ccc(NS(=O)(=O)c3ccccc3)cc2OC[C@@H](C)N(C(=O)NC(C)C)C[C@@H]1C 3.81%
O=C(c1cc(Cl)ccc1Cl)N1CCc2ccccc21 17.3%
O=C(O)c1ccccc1C(=O)N1CCN(C(=O)c2ccccc2Cl)CC1 -22.8%
O=C(c1ccccc1Cl)N1CCNCC1 7.9%
C[C@H](CO)N1C[C@H](C)[C@@H](CN(C)Cc2cncnc2)Oc2cc(C#CC3CC3)ccc2S1(=O)=O 1.37%
O=C(COn1nnc2ccc(Cl)cc21)NC12CC3CC(CC(C3)C1)C2 9.47%
CC(C)(C)OC(=O)NCCc1nnc(SCc2ccc(Cl)cc2)o1 -3.74%
OC(CN1c2ccccc2Sc2ccccc21)Cn1nnc2ccccc21 (stereo not given) 16.8% [at 10 µM]
CCOc1ccccc1OCCn1nnc2ccccc21 12.5%
CN1C[C@H](C(=O)N[C@]2(C)O[C@@]3(O)[C@@H]4CCCN4C(=O)[C@H](Cc4ccccc4)N3C2=O)CC2c3cccc4[nH]cc(c34)C[C@H]21 (stereo not given in full) -13.6%
O=C(Nc1cccc(F)c1)N1C[C@@H]2N[C@H](C1)C2c1ccc(-c2ccc(F)cc2)cc1 (stereo not given in full) -61.4%
C[C@H](CO)N1C[C@H](C)[C@H](CN(C)S(C)(=O)=O)Oc2ncc(-c3cc4ccccc4o3)cc2C1=O 15.1% [at 18 µM]
CC(C)[C@H](NC(=O)NCc1cccs1)C(=O)O 11.6%
O=C(Nc1nc2ccccc2[nH]1)c1ccc(Cl)c(S(=O)(=O)N2CCCC2)c1 32%
CCOc1ccnc(OCC)c1Br 4.57%
C[C@@H]1CN([C@H](C)CO)C(=O)c2cc(NS(C)(=O)=O)ccc2O[C@@H]1CN(C)S(=O)(=O)c1ccc(Cl)cc1 24.6%
CCN1CCN(Cc2ccc(NC(=O)c3ccc(C)c(NC(=O)c4c[nH]c5cc(C(F)(F)F)ccc5c4=O)c3)cc2C(F)(F)F)CC1 -97.3%
Cc1ccccc1S(=O)(=O)NCC[C@@H]1CC[C@@H](NC(=O)C2CCOCC2)[C@H](CO)O1 -0.888%
COCCSc1ccccc1C(=O)Nc1cc(C)on1 -34.8%
Cn1nnnc1SC1CC(=O)N(c2ccccc2)C1=O (stereo not given) 31.9%
CN(C)C(=O)c1ccc(-c2ccc([C@@H]3[C@H]4CN(C(=O)CC5CC5)CC(=O)N4[C@H]3CO)cc2)cc1 8.08%
OC(c1ccc(Cl)cc1Cl)C(Cc1cccnc1)n1cncn1 (stereo not given) 20%
OC(c1cc(-c2ccc(Cl)cc2)nc2ccccc12)C1CCCCN1 (stereo not given) 34% [at 10 µM]
COc1ccc2c(c1)sc1nc(-c3ccccc3)cn12 31.5%
COc1ccc2c3c(n(C)c2c1)[C@H](CO)NCC31CCN(Cc2cc(F)ccc2F)CC1 35.2%
Cc1ccc(C(=O)NNC(=O)c2cccc(Br)c2)cc1 10.6%
Cc1ccccc1NC(=O)CC1c2ccccc2CC(C)(C)N1C (stereo not given) 22.8%
CN1CCN(C(=O)c2sc(=S)n(-c3ccccc3)c2N)CC1 8.38%
Cn1nc(-c2ccccc2F)c2cc(C(=O)N3CCN(C(=O)c4ccco4)CC3)sc21 32.2%
CCN1CCN(c2nnc(-c3ccccc3)c3ccccc23)CC1 11.4%
O=C1c2ccccc2-c2c1cccc2C(=O)N1CCN(C(=O)c2ccco2)CC1 -5.11%
O=C(COc1ccccc1)N1CCN=C1SCc1ccccc1 104%
Cc1cc(C)c2nc(N3CCCC(C(=O)N4CCC(C(N)=O)CC4)C3)sc2c1 (stereo not given) 12.2%
Cc1ccc(S(=O)(=O)N2CCN(C(=O)CSc3nc4ccccc4c(=O)[nH]3)CC2)c(C)c1 38.8% [at 10 µM]
